In PubChem BioAssay (NCI) one finds growth data, which are given here for 14 compounds.

The panel holds about 83,000 compounds, 20% with a hit somewhere; the sample as a whole holds those more often.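 Activity criterion: percent growth below 10, measured after cells in 96-well plates were exposed to a single compound concentration for 48 hours.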 Unmarked numbers belong to inactive results. Activity calls are given as the source filed them.

Assay in all cases: NCI-60 one-dose screen, 48 h (100 = growth as untreated, 0 = no growth, -100 = all killed)
Holding throughout (settings): 10 µM unless noted

Test [1] relates to DU-145 prostate.
Test [2] has as its system K-562 leukemia.
For test [3], the system named is MALME-3M melanoma.
Test [4] concerns MDA-MB-231 breast.
The test system of test [5] is RXF 393 renal.
The test system of test [6] is SF-268 CNS.
Test [7] has as its system SF-295 CNS.
Test [8] relates to SF-539 CNS.
In test [9] the test system is UACC-257 melanoma.
The subject of test [10] is M14 melanoma.

Take `CNC(=O)c1cc(Oc2ccc3nc(NC(C)=O)sc3c2)ccn1`: the growth in test [1] is 101%; in [2] it was 81.8%; in test [3] it was 92.7%; in [4], 98.7%; in [5], 115%; in test [6] it was 97.4%. For the same compound, the growth in test [7] is 95.2%; in test [8], 94.3%; in [9], 102%; in test [10], 101%.

Turning to `COc1ccc(C2c3sc4c(F)cccc4c3Oc3nc[nH]c(=O)c32)cc1` (stereo not given), the growth is 98.2% in test [1]; 72.2% in test [2]; 94.4% in [3]; 72.7% in test [4]; 72.3% in test [5]; 82% in test [6]. In addition, the growth in test [7] is 88%; in [8] it was 77.4%; in test [9], 105%; in [10], 91.4%.

For `O=C(c1cc2ccccc2o1)c1nn(-c2ccccc2)/c(=N/N=Cc2cn(-c3ccccc3)nc2-c2cc3ccccc3oc2=O)s1`, the growth in test [1] is 103%; in test [2], 78.2%; in test [3] it was 98.9%; in test [4], 86.2%; in test [5] it was 107%; in test [6] it was 96.8%. Moreover, the growth in test [7] was 104%; in [8], 98.4%; in [9], 103%; in test [10] it was 97.8%.

Turning to `Cc1cccc(Cl)c1NC(=O)c1ccc2nc(NC(=O)NCCN(C)C)sc2c1`, the growth is 104% in [1]; 14.7% in test [2]; 70.7% in [3]; 92.6% in test [4]; 47.5% in test [5]; 93.6% in test [6]. The growth in [7] is 86.7%; in test [8], 79.8%; in test [9] it was 86.1%; in [10] it was 90.5%.

For the compound `OB(O)c1cccc(-c2nc3ccc4[nH]ncc4c3c3c2CCCC3)c1`, the growth in test [1] was 50.3%; in test [2], 52.6%; in [3], 120%; in test [4], 26.1%; in test [5] it was 13.6%; in [6] it was 37.9%. For the same compound, the growth in test [7] is 71.6%; in test [8], 20.9%; in [9], 103%; in [10] it was 64.8%.

For `Cc1ccc(CNc2ccc(Cl)cc2NCc2ccc(C)c(O)c2)cc1O`, the growth in test [1] was 23.4%; in test [2], 12.3%; in test [3] it was -3.38% (active); in [4] it was -52.2% (active); in test [5], 21.2%; in test [6], 28.3%. Also, the growth in test [7] is 74.2%; in test [8], 25.8%; in [9], 46.2%; in [10], 25.3%.

As for `COc1cc(C(=O)n2nc(N3CCN(C)CC3)c3cc(N)ccc32)cc(OC)c1OC`, the growth in test [1] is 22.5%; in test [2] it was 10.4%; in test [3] it was 65.3%; in test [4], 50.3%; in test [5], -13.3% (active); in test [6], 47.2%. Moreover, the growth is 4.42% (active) in test [7], -14.1% (active) in test [8], 85.3% in test [9] and 2.63% (active) in [10].

As to `Cc1ccc(/C=N/Nc2nc(Nc3ccccc3)nc(-n3nc(C)cc3C)n2)cc1`, the growth in test [1] is 40.9%; in [2], 37.1%; in [3], 80.8%; in [4], 51.6%; in test [5], 55.9%; in [6], 44%. The growth in test [7] was -40.7% (active); in test [8] it was 56.5%; in [9] it was 54.2%; in test [10], 42.9%.

For `O=C(/C=C/c1cn(-c2ccccc2)nc1-c1ccc([N+](=O)[O-])cc1)c1ccc(Cl)cc1`, the growth in [1] was 20.4%; in [2], 12.4%; in test [3], 49.7%; in [4], 14.7%; in [5], 27.3%; in test [6], 34.5%. Also, the growth in test [7] was 77%; in test [8], 30%; in test [9], 103%; in test [10], 37.8%.

Turning to `Cc1cc(Cl)ccc1NC(=O)c1cc2ccccc2cc1O`, the growth was 31.1% in test [1]; 9.93% (active) in test [2]; 7.3% (active) in [3]; 23.7% in test [4]; 28% in [5]; 30.8% in test [6]. Further, the growth in [7] was 8.91% (active); in [8], 22.6%; in test [9] it was -5.38% (active); in test [10] it was 30.4%.

`CS(=O)(=O)Nc1cc(-c2ccc3ncnc(Nc4c(Cl)ccc5c4OCO5)c3c2)cnc1Cl`: the growth was 6.12% (active) in [1]; 13.6% in test [2]; -29% (active) in test [3]; 1.01% (active) in [4]; -45.8% (active) in test [5]; -21.5% (active) in test [6]. Besides, the growth was -29.8% (active) in [7], -36.9% (active) in test [8], -3.47% (active) in test [9] and -9.85% (active) in test [10].

Consider `O=C1c2c(c3c4ccc(Br)cc4oc3c3[nH]c4ccccc4c23)C(=O)N1O`, for which the growth in test [1] was 38.4%; in test [2], 30.4%; in test [3] it was 1.92% (active); in [4], 80.1%; in test [5], 31.7%; in test [6], 13.9%. Further, the growth was 34.4% in [7], 7.26% (active) in test [8], 83.6% in [9] and 30.9% in test [10].

Turning to `CCNc1nc(-c2ccc(Cl)c(OC)c2)c(-c2ccnc(NCCCNS(=O)(=O)c3ccc(Cl)cc3)n2)s1`, the growth was 74.3% in test [1]; 32.3% in test [2]; 7.63% (active) in test [3]; 50.9% in test [4]; 70.2% in test [5]; 60.4% in test [6]. The growth was 70.3% in test [7], 86.6% in test [8], 29.2% in [9] and 23% in test [10].

Turning to `COC(=O)/C(CCC=C(C)C)=C1\[C@@H](OC(C)=O)C[C@@]2(C)[C@H]1C[C@@H](O)[C@H]1[C@@]3(C)CC[C@H](NCCN)[C@@H](C)[C@@H]3CC[C@@]12C`, the growth in test [1] was 65.4%; in test [2] it was -7.67% (active); in test [3], 89.4%; in [4] it was 93%; in test [5], 57.8%; in [6], 76.6%. In addition, the growth is 98.2% in test [7], 90.2% in test [8], 99.7% in test [9] and 87% in [10].
